Laboratory results published in PubChem BioAssay AID448 (National Center for Advancing Translational Sciences (NCATS), 2006).
Hit rate of the full screen: of about 65,000 compounds, about 45 (0.07%) were called active. Calls come from the whole dose curve. Only a sample is shown.

Tested on: Schistosoma mansoni peroxiredoxin 2 (Prx2)
Test: Schistosoma Mansoni Peroxiredoxins (Prx2)
Conditions: S. mansoni Prx2 activity coupled to TGR/GSH (TGR is thioredoxin glutathione reductase), NADPH fluorescence loss, qHTS
Outline: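 Activity is read as the drop in NADPH fluorescence (365/450 nm), recorded every 30 sec for 8 min after H2O2 addition. Prx2 is coupled to TGR-driven NADPH oxidation through glutathione, in phosphate buffer pH 7.4.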
Potency is the fitted concentration of half-maximal effect.

Structure (SMILES)	Potency
CN(C)C(=O)c1ccc(-c2cncnc2Nc2ccccc2)cc1	> 57 µM (inactive)
NC(=O)c1ccc(OC[C@H](O)CN2CC=C(c3ccc(F)cc3)CC2)cc1	> 57 µM (inactive)
COc1ccc2c(=O)cc(-c3ccccc3)oc2c1O	> 57 µM (inactive)
NCCCNCCCCN(CCCN)/[N+]([O-])=N/O	> 57 µM (inactive)
OCCN1CCN(CC/C=C2\c3ccccc3Sc3ccc(C(F)(F)F)cc32)CC1	> 57 µM (inactive)
COCCn1c(=O)c(-c2cc(F)cc(F)c2)nc2cncnc21	> 11.4 µM (inactive)
Cc1c(S(=O)(=O)O)ccc(N=Nc2c(O)c(C(=O)O)cc3ccccc23)c1Cl	> 57 µM (inactive)
O=C(O)CS(=O)c1ccc2c3c(cccc13)C(=O)c1ccccc1-2 (stereo not given)	> 57 µM (inactive)
CC(C)NC(=O)N1CC[C@@]2(CCCN(C(=O)c3cccn3C)C2)C1	> 57 µM (inactive)
COC(=O)N1CCC2(CCCN(c3ccncc3)C2)CC1	> 57 µM (inactive)
COCCNc1ncnc2ccc(-c3cccnc3)cc12	> 57 µM (inactive)
Cc1nc2cnc(N3CCN(C)CC3)nc2n(C[C@H]2CCCO2)c1=O	> 57 µM (inactive)
COc1ccc2[nH]cc(CCNc3cc(-c4ccccc4CN(C)C)ncn3)c2c1	> 57 µM (inactive)
COc1ccc(CNc2ncncc2-c2ccccc2OC)c(OC)c1	> 57 µM (inactive)
COc1ccccc1-c1nc(N2CCN(C)CC2)c2ccccc2n1	> 57 µM (inactive)
C[C@]12CC[C@@H]3C(=CCc4cc(O)ccc43)[C@@H]1CCC2=O	> 57 µM (inactive)
CC(N)=NCc1cccc(CN)c1	> 57 µM (inactive)
CN=C(NC#N)NCCSCc1nc[nH]c1C	> 57 µM (inactive)

Structure (SMILES)	Potency
ClC(Cl)(Cl)C(N1CCN(c2ccccc2)CC1)N1CCN(c2ccccc2)CC1	> 57 µM (inactive)
COc1cccc(Cn2c(=O)cnc3cncnc32)c1	> 57 µM (inactive)
Cc1ccc(NC(=O)c2cccc(N(C)C)c2)cc1NC(=O)c1ccc(O)cc1	> 57 µM (inactive)
COc1ccc(Oc2ncc3nc(C)c(=O)n(-c4ccccc4)c3n2)cc1	> 57 µM (inactive)
CC1=CC(=O)C2=C(C)C[C@H](O)[C@@H]3[C@@H](OC(=O)[C@H]3C)[C@H]12	> 57 µM (inactive)
Cc1cnc(CNc2cc(-c3c(C)noc3C)ncn2)cn1	> 57 µM (inactive)
COCCn1c(=O)c(-c2cc(F)cc(F)c2)nc2cnc(N3CCNCC3)nc21	> 57 µM (inactive)
CCCC(C(=O)OCCN(CC)CC)(c1ccccc1)c1ccccc1	> 57 µM (inactive)
O=c1cnc2cnc(Nc3ccccc3)nc2n1Cc1ccc(F)cc1	> 57 µM (inactive)
O=C1C(c2ccccn2)=[N+]([O-])c2ccccc21	> 57 µM (inactive)
CN(Cc1ccco1)c1ncncc1-c1ccoc1	> 57 µM (inactive)
C[C@H]1O[C@@H](CC(=O)O)Cc2c1c(O)c1c(O)cc(-c3cc(=O)c4c(=O)c5c(c(=O)c=4c3=O)C[C@H](CC(=O)O)O[C@@H]5C)c(O)c1c2O	> 57 µM (inactive)
NS(=O)(=O)c1cc(Cl)c(Cl)c(S(N)(=O)=O)c1	> 57 µM (inactive)
CCC(C)(C)N=C(NC#N)Nc1cccnc1	> 57 µM (inactive)
COc1ccc(CNc2ncncc2-c2ccccc2C)c(OC)c1	> 57 µM (inactive)
Cn1cc(-c2nc3cnc(N4CCNCC4)nc3n(CCc3ccccc3)c2=O)c2ccccc21	> 57 µM (inactive)
CN(C)c1ccc(-c2nc(NCCN3CCOCC3)c3ccccc3n2)cc1	> 57 µM (inactive)
